Test results taken from PubChem BioAssay AID651780 (The Scripps Research Institute Molecular Screening Center, 2012).
About 1,800 (75%) of roughly 2,400 compounds were called active. Rule as the data show it: active = inhibition above about 22%; inactive = the rest. So high a share suggests a set chosen from earlier hits. Only a sample is shown.

Test: nonselective antagonists in TAAR1 counter-screen cells, counter-screen for hTAAR1 antagonist project, cell-based, fluorescence, calcium (AID 651780);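 also: CHO-Ga16 host cells stimulated with ATP at an EC80 level; 0% = agonist EC80 plus vehicle and 100% = vehicle without agonist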
Details: counterscreen cell line, antagonist mode, at 3 µM, stronger effect = higher value
For `COC(=O)C1=C(c2ccccc2OCc2ccccc2)C[C@@H]2CC[C@H]1N2C(=O)NCc1ccc(OC)cc1`, the inhibition was 22.2% (active). In the case of `COC(=O)C1=C(c2ccc(F)cc2OCc2ccccc2)C[C@@H]2CC[C@H]1N2C(=O)NCc1ccc(OC)c(OC)c1`, the inhibition is reported as 24.8% (active). In the case of `O=C1C2(Cl)C3(Cl)C4(Cl)C(Cl)(Cl)C5(Cl)C3(Cl)C1(Cl)C5(Cl)C24Cl` (stereo not drawn), the inhibition is reported as 24.9% (active).
